# Laboratory results reported in PubChem BioAssay (NCATS).
# Records with an inconclusive call do not appear. Where a call stands in place of a potency, no number is given. Calls of active or inactive are those of the source. Calls come from the whole dose curve; as a rule, active = well fitted inhibition curve with a large enough effect; inconclusive = small, poorly fitted or top-dose-only effect; inactive = flat fitted curve, though single readings scatter.
# Test system: CRL-7250
# Experiment: qHTS assay to identify novel small-molecules to repurpose for Merkel cell carcinoma treatment (AID 1296009); note: nearly all actives have a fitted effect of over 60% in size
# Conditions: MCC and control cell lines, CellTiter-Glo viability, 72 h; series mostly up to 92 µM
# How it was run: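 Luminescence from CellTiter-Glo, read 10 min after addition at room temperature, reported viability following a 72 hr, 37 degree celsius treatment with NPC or MIPE compounds in titration; values normalized to plate controls.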
Structure (SMILES),Potency,outcome
COc1cc(C)c(C(=O)O[C@@H]2[C@H](O)[C@@H](CO)O[C@H]2n2ccc(=O)[nH]c2=O)c(OC)c1,inactive,–
C[C@@H]1[C@H]2[C@H](O[C@@H]3O[C@H](CO)[C@@H](O)[C@H](O)[C@H]3O)OC=C(C(=O)O)[C@H]2C[C@@H]1O,inactive,–
CCC(C)C(=O)O[C@@H]1[C@@H](O)[C@@H](O[C@H]2O[C@H](CO)[C@@H](O)[C@H](O)[C@H]2O)O[C@H](CO)[C@H]1O (stereo partly drawn),inactive,–
CC/C=C\C(O)C(O)C1=C(C)C(=O)C2(O1)C(=O)NC(OC)(C(=O)c1ccccc1)C2O (stereo not drawn),inactive,–
C=CC(C)(O)CC/C=C(\C)C1CC=C(C)C(=O)O1 (stereo not drawn),inactive,–
NC(=O)c1cccc2[nH]c(-c3ccc(C4CCCN4)cc3F)nc12 (stereo not drawn),inactive,–
CC(C)(O)C1OC1C1=CC(=O)C2(C)OC2C1O (stereo not drawn),inactive,–
CC1(C)CC[C@]2(C(=O)O)CC[C@]3(C)C(=CCC4[C@@]5(C)C[C@@H](O)[C@H](O)[C@](C)(CO)C5CC[C@]43C)[C@@H]2[C@@H]1O (stereo partly drawn),inactive,–
C/C=C/[C@@H]1C=C[C@@H]2C[C@H](C)CC[C@H]2[C@]1(C)/C(O)=C1/C(=O)[C@@H](CO)N(C)C1=O,inactive,–
CCCCCOC(=O)Nc1nc(=O)n(C2O[C@H](C)[C@@H](O)[C@H]2O)cc1F (stereo partly drawn),inactive,–
NC[C@@H]1O[C@@H](O[C@@H]2[C@@H](O[C@@H]3O[C@H](CO)[C@@H](O)[C@H]3O)[C@H](O)[C@@H](N)C[C@H]2N)[C@@H](N)[C@H](O)[C@H]1O,–,inactive [at 9.27 µM]
CC(C)C1CCC(C(=O)N[C@@H](Cc2ccccc2)C(=O)O)CC1 (stereo partly drawn),inactive,–
CC12CCC(=O)C=C1C(O)CC1C2C(O)CC2(C)C1CC[C@]2(O)C(=O)CO (stereo partly drawn),–,inactive [at 9.27 µM]
COC(=O)c1[nH]c(=O)c2ccccc2c1-c1ccc[nH]1,inactive,–
CC(NC(=O)[C@H](Cc1ccccc1)NC(=O)OCc1ccccc1)C(=O)CF (stereo partly drawn),inactive,–
CC1[C@@H](O)[C@@H](O)C2[C@]3(C)C(C[C@H]4OC(=O)[C@H](O)[C@]1(O)[C@@]24C)C(C)(O)C[C@H](O)[C@H]3O (stereo partly drawn),inactive,–
C[C@H]1[C@H](C)CC[C@]2(C(=O)O)CC[C@]3(C)C(=CCC4[C@@]5(C)C[C@@H](O)[C@H](O)C(C)(C)C5CC[C@]43C)[C@H]12 (stereo partly drawn),inactive,–

Structure (SMILES),Potency,outcome
Cn1c(SCC(=O)N2CCC[C@H]2C(=O)Nc2ccccc2-c2ccccc2)nc2ccccc21,inactive,–
CC(C)C1CCC(CO)=CC1/C=C(\CO)C(=O)OCC1(O)CCC(C(C)C)C2C=C(C(=O)O)COC(=O)C21 (stereo not drawn),inactive,–
COc1cc(O)c2c(c1)C1(OC2=O)C(C)=CC(=O)C1O (stereo not drawn),inactive,–
C/C(=C\CCC(C)(C)O)CCO[C@@H]1O[C@H](CO[C@@H]2O[C@@H](C)[C@H](O)[C@@H](O)[C@H]2O)[C@@H](O)[C@H](O)[C@H]1O,inactive,–
Nc1ncnc2c1ncn2[C@H]1O[C@@H](C(=O)N2CCN(CC(=O)Nc3cccc4c3CNC4=O)CC2)[C@H](O)[C@@H]1O,inactive,–
COc1cc2ncnc(Nc3cccc(O)c3)c2cc1OC,inactive,–
Cn1nc(C(C)(C)C)cc1C(=O)NC(Cc1cccc(Cl)c1)C(=O)NCC#N (stereo not drawn),inactive,–
CC(C)(O)C1CCC2(C)C3C(O)C4C(C13)C42CO (stereo not drawn),inactive,–
Cc1ccc(-c2c(-c3nn(C)c4ncnc(N5CCC(N6CCCCC6)C5)c34)cnn2C)cc1 (stereo not drawn),inactive,–
CC12CCC3c4ccc(O)cc4CCC3C1CCC2OC1OC(C(=O)O)C(O)C(O)C1O (stereo not drawn),inactive,–
CC(=O)OCC1=C[C@H](O)[C@@H]2C(C(=O)O)=CO[C@@H](O[C@@H]3O[C@H](CO)[C@@H](O)[C@H](O)[C@H]3O)[C@H]12,inactive,–
C=C1C(=O)OC2C1C(O)CC1(C)C(O)CCC(C=O)C21 (stereo not drawn),inactive,–
CCOC(=O)COc1ccc2c(c1)C[C@@H](NC[C@H](O)c1cccc(Cl)c1)CC2,inactive,–
COc1ccc(C(O[C@@H]2O[C@H](CO)[C@@H](O)[C@H](O)[C@H]2O)C(CO)Oc2ccc(/C=C/CO)cc2OC)cc1O (stereo partly drawn),inactive,–
COc1ccc(/C=C\C(=O)O)c(O[C@@H]2O[C@H](CO)[C@@H](O)[C@H](O)[C@H]2O)c1,inactive,–
C[C@@H]1O[C@@H](O[C@H]2[C@H](O)[C@@H](C(=O)O)O[C@@H](O[C@H]3CC[C@@]4(C)C(CC[C@]5(C)C4CC=C4C6CC(C)(C)CC[C@]6(C(=O)O)CC[C@]45C)C3(C)C)[C@@H]2O[C@@H]2O[C@H](CO)[C@@H](O)[C@H](O)[C@H]2O)[C@H](O)[C@H](O)[C@H]1O (stereo partly drawn),–,inactive [at 9.27 µM]
